According to ChEMBL document CHEMBL1157539, “Thousands of chemical starting points for antimalarial lead identification” (Nature, 2010):

How the values were obtained:
Format in all cases: functional
[1] = system: Plasmodium falciparum; test: GSK_TCMDC: Inhibition of Plasmodium falciparum 3D7 in whole red blood cells, using parasite LDH activity as an index of growth. Test compounds present at 2uM
[2] = system: Plasmodium falciparum; test: GSK_TCMDC: Inhibition of Plasmodium falciparum Dd2 in whole red blood cells, using parasite LDH activity as an index of growth. Test compounds present at 2uM
[3] = system: HepG2; test: GSK_TCMDC: Percent inhibition of human HepG2 cell line. Test compounds present at 10uM.

SMILES | Inhibition [1] [%] | Inhibition [2] [%] | Inhibition [3] [%]
Cc1nnc2c(NC(=O)NC3CCCC3)cc3cc(-c4ccc(CN5CCN(C)CC5)cc4)ccc3n12 | 99 | 91 | 100
Cc1cc(C(=O)CN2C(=O)NC3(CCOc4ccccc43)C2=O)c(C)n1Cc1ccco1 (centres undefined) | 93 | 42 | 13
COc1cccc(CN2CCCN(Cc3cccc(NC(=O)c4cc5ccccc5s4)c3)CC2)c1.O=C(O)C(F)(F)F | 89 | 16 | 17
CNCC(C)(C)c1nc(-c2ccc(Cl)c(O)c2)c(-c2ccncc2)[nH]1.Cl | 98 | 96 | 46
COc1cc(C(C)C)ccc1N1CCN(CCCCNC(=O)c2ccc(NC(=O)c3ccc(Cl)cc3)cc2)CC1 | 98 | 81 | 25
Br.Cc1cc(F)ccc1Nc1nc(N(C)c2ccccc2)c2cccc(O)c2n1 | 92 | 81 | 38
Cc1cccc(-n2c(=O)c3c4c(sc3n3c(SCCC(C)C)nnc23)CCCC4)c1 | 90 | 8 | 0
Cc1cc(-c2cccc(CNC3CCN(C)CC3)c2)ccc1S(=O)(=O)NCc1ccccc1.O=C(O)C(F)(F)F | 99 | 90 | 53
COc1ccc(CNc2ncnc3c2[nH]c2ccc(F)cc23)cc1 | 93 | 71 | 38
COc1cccc(CNc2ncc(-c3ccsc3)c(-c3nccs3)n2)c1 | 89 | 82 | 9
Cl.Ic1cc(CNC2CCCCC2)ccc1OCc1cccc(COc2ccc(CNC3CCCCC3)cc2I)c1 | 93 | 34 | 0
O=C(Nc1cccc(CN2CCCN(Cc3ccc4c(c3)OCO4)CC2)c1)c1ccc(Cl)c(Cl)c1.O=C(O)C(F)(F)F | 92 | 10 | 34
CC1CN(c2ccc(NC(=O)c3ccc(F)cc3)cc2)CCN1Cc1cccc(F)c1.O=C(O)C(F)(F)F (centres undefined) | 81 | 76 | 11
Cl.Oc1ccc2c(c1CNC1CCCCC1)CCCC2 | 98 | 94 | 0
Clc1ccc2c(NN=Cc3ccccc3)ccnc2c1 | 100 | 94 | 0
COc1cc(F)c2ncc(C#N)c(CCN3CCC(NCc4ccc5c(c4)OCCO5)CC3)c2c1.Cl | 97 | 59 | 5
CCCCOc1ccc(C(O)C(CN2CCCCC2)c2ccccc2)cc1 (centres undefined) | 90 | 84 | 7
Cc1c(Cc2ccccc2)c(=O)oc2c(C)c3c(cc12)CN(CC(C)c1ccccc1)CO3 (centres undefined) | 98 | 98 | 1
Cc1csc2nc(-c3ccccn3)nc(Nc3ccncn3)c12.O=C(O)C(F)(F)F | 97 | 85 | 47
O=C(Nc1ccc(Cl)cc1)Nc1ccc(-c2cccc(-c3nc4ccccc4[nH]3)c2)cc1 | 100 | 78 | 69
C=C[C@]1(C)C[C@@H](OC(=O)NC(=O)C2CCN(C(=O)CSc3ccccc3)CC2)[C@]2(C)[C@H](C)CC[C@]3(CCC(=O)[C@H]32)[C@@H](C)[C@@H]1O | 93 | 74 | 0
Fc1cccc(C=NN=c2cc[nH]c3ccc(C(F)(F)F)cc23)c1 | 100 | 97 | 0
CCOc1cc(C(=O)NC2CC(C)(C)N(C)C(C)(C)C2)ccc1-c1nc2cc(Cl)c(Cl)cc2[nH]1 | 100 | 49 | 64
CN(C)c1ccc(-c2csc(C(=O)NC3CCCCN(Cc4ccc(C(C)(C)C)cc4)C3)c2)cc1.O=C(O)C(F)(F)F (centres undefined) | 84 | 55 | 17
Cl.NC(=O)c1cccc(Nc2nccc(Nc3ccc4[nH]c(-c5ccccc5)cc4c3)n2)c1 | 100 | 98 | 28
CCOc1c(C)cc(C(F)(F)F)cc1CNCCCNc1cc(=O)c2ccccc2[nH]1.Cl | 97 | 1 | 0
COc1ccc(NC(=O)Nc2ccc(-c3ccc(-c4nc5ccccc5[nH]4)cc3)cc2)cc1 | 100 | 27 | 22
CC1CN(CCCn2c3ccccc3c3ccc(C(=O)CCCN(C)C)cc32)CC(C)N1.Cl (centres undefined) | 100 | 6 | 26
